In the supplement of paper PMC3724861:
Many of the other results were omitted from the sample, so hits are more common in it than they were. The hit rate among all sequences tested is not known here.

What follows are sequences tested on T1, Caupolican (Caup) homeodomain DNA-binding domain (assay: PBM E-score (8-mer, recovered from the published 9-mer minima) (E-score (dimensionless, -0.5 to 0.5)); Drosophila protein; higher = stronger relative binding preference, active = 0.31 or more).
T1 sequence: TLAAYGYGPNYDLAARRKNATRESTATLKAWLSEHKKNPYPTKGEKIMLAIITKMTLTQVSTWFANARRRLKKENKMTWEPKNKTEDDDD
Experimental: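 Protein binding microarray (PBM): in vitro transcribed/translated Caupolican (Caup) homeodomain DNA-binding domain (residues 214-303) applied at 100 nM to a universal 8-mer PBM array (Agilent AMADID 015681). The 8-mer enrichment score (E-score, range -0.5 to 0.5) was computed, and each 9-mer score is the minimum E-score of its two constituent 8-mers. The E-score is the same for a 9-mer and its reverse complement; 0.31 is the stated binding threshold.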

Sequence	PBM E-score
CAAACTGC	-0.0256 (inactive)
GTGTTACA	0.381 (active)
CAGTACAC	0.288 (inactive)
ACAGGCGC	-0.0681 (inactive)
GATGTCGC	0.201 (inactive)
ATCGCTTG	-0.0165 (inactive)
ATATCGTC	0.107 (inactive)
GCGTACGC	-0.112 (inactive)
TCATCACA	0.14 (inactive)
ATTGTCTA	0.194 (inactive)
CATTGTAC	0.323 (active)
CGTGTAGA	0.29 (inactive)
ATGTAAGG	0.303 (inactive)
CGACATCC	0.134 (inactive)
CCTGTTCG	0.0935 (inactive)
CTTTGCGA	-0.0806 (inactive)
CTTGTAAA	0.365 (active)
ACAAACAT	0.368 (active)
ACCTGTTA	0.222 (inactive)
GCATACAC	0.208 (inactive)
ATGACAAC	0.375 (active)
TGACACAA	0.259 (inactive)
TAAGAACA	0.313 (active)
CATGTCGC	0.363 (active)
AAGTCGTG	0.0196 (inactive)

Sequence	PBM E-score
AAGACATA	0.229 (inactive)
GCAACACA	0.144 (inactive)
GTACACAA	0.338 (active)
AGGTGTTA	0.207 (inactive)
GTGTCATA	0.292 (inactive)
AGTTGGCC	-0.159 (inactive)
ACAAGGAA	0.247 (inactive)
ACATGTAA	0.468 (active)
GCCCTTCC	-0.169 (inactive)
CCTGGCTA	-0.0965 (inactive)
AATCATGA	0.164 (inactive)
AACAACTG	0.208 (inactive)
CCCGTGTA	0.25 (inactive)
AAATATGA	0.164 (inactive)
AGGTCATG	0.0878 (inactive)
CAAGCTGG	-0.105 (inactive)
ATGTTTCC	0.236 (inactive)
GTTGTTAA	0.349 (active)
AAGATGGC	-0.0976 (inactive)
ACTACAAA	0.256 (inactive)
TATGTAAA	0.327 (active)
CTGTCATA	0.246 (inactive)
AAGTGTAG	0.17 (inactive)
CAAGTACC	0.159 (inactive)
CTGACATA	0.22 (inactive)

Sequence	PBM E-score
CCCTGTCA	0.129 (inactive)
ATACAACC	0.258 (inactive)
CCCTCTAG	-0.126 (inactive)
CATGTTGA	0.38 (active)
CACATAAA	0.121 (inactive)
ATGACAGA	0.22 (inactive)
ACGTTCCG	-0.0768 (inactive)
CCTGTACC	0.11 (inactive)
GTCGTTCA	0.0698 (inactive)
CTATACAG	0.0968 (inactive)
GATGCATA	0.0414 (inactive)
ACCTTGTC	0.306 (inactive)
CTGTCGTA	0.124 (inactive)
ATGAGCGA	-0.0133 (inactive)
AGCTATAG	-0.0145 (inactive)
AAGGTACC	-0.127 (inactive)
ATTCATGC	0.0406 (inactive)
GCATTGGC	-0.14 (inactive)
TATACAAA	0.264 (inactive)
ATTAGAGG	-0.11 (inactive)
AAGATGTA	0.298 (inactive)
AGATGATG	0.0748 (inactive)
GCAAGTCC	-0.0418 (inactive)
CCTACATC	0.144 (inactive)
GCTTCCAC	-0.182 (inactive)

Sequence	PBM E-score
CATGTAAG	0.395 (active)
CAACACGA	0.267 (inactive)
TTGTACAA	≥ 0.44 (active)
AACATGTT	0.45 (active)
CCAGCGGG	-0.276 (inactive)
GTGTACCA	0.308 (inactive)
ACGGTGGC	-0.158 (inactive)
GCACATGC	-0.0345 (inactive)
GGATCCCA	-0.0305 (inactive)
ATGACAAG	≥ 0.378 (active)
CATCCTGA	0.007 (inactive)
CGTCATAA	0.081 (inactive)
CAGGTCGG	-0.0619 (inactive)
TCGTGTAA	0.363 (active)
ATTATCGC	0.0263 (inactive)
AGCCGTTC	-0.195 (inactive)
CTTACATA	0.288 (inactive)
CTACATCA	0.253 (inactive)
ATGTAGTC	0.331 (active)
ACCATGAA	0.0242 (inactive)
ACAAGATC	0.258 (inactive)
ACTATCAG	0.083 (inactive)
GATTTACA	0.246 (inactive)
CCTTTGTA	0.138 (inactive)
CTATGTGC	0.0747 (inactive)

Sequence	PBM E-score
GACTACAC	0.33 (active)
GCATGCTA	0.0372 (inactive)
TGAGTACA	0.265 (inactive)
AACAAATA	0.287 (inactive)
ATGTCGTC	0.28 (inactive)
ACACGGAT	0.339 (active)
CCCCAGCG	-0.312 (inactive)
CTTGGTAA	0.0467 (inactive)
ATGTATGA	0.352 (active)
CAGCCTCC	-0.292 (inactive)
AGGTCTCA	-0.08 (inactive)
GCGACAGA	0.0849 (inactive)
AAACATAA	0.321 (active)
CGTACACA	0.255 (inactive)
AGCGTAGC	-0.111 (inactive)
CTAGAAAA	0.0157 (inactive)
ATGTGTTA	≥ 0.323 (active)
AATTTTCT	0.0254 (inactive)
ATGCAATA	0.197 (inactive)
ATGTATTG	0.344 (active)
GCATGAAC	0.104 (inactive)
ACCCGATC	-0.0489 (inactive)
GCCGTGAA	-0.0891 (inactive)
CCAGTACA	0.3 (inactive)
ATTAACAA	0.342 (active)

Sequence	PBM E-score
AGCTTGTC	0.261 (inactive)
ACATGAAG	0.293 (inactive)
AATTACAA	0.396 (active)
GACATATC	0.256 (inactive)
ATTACACA	≥ 0.332 (active)
CTGTCCCC	-0.0725 (inactive)
TTATCAAA	0.109 (inactive)
AGGTTGTA	≥ 0.333 (active)
AGTTGGAG	-0.129 (inactive)
GCCCCTCA	-0.223 (inactive)
AAATTACG	0.0367 (inactive)
TACACGGA	0.375 (active)
CGTTGTTA	0.305 (inactive)
CAGGCCTC	-0.158 (inactive)
TAGCTCGA	-0.0721 (inactive)
CCCTGAGG	-0.185 (inactive)
CGTCTGTC	0.0202 (inactive)
ATCTTGTC	0.308 (inactive)
AGTTCTAT	0.0299 (inactive)
GATCGCAC	0.0699 (inactive)
ATACGAAG	0.0288 (inactive)
